For ten compounds, bioluminescence results are on record in the supplement of paper PMC10811239.

The subject of this assay is LEGO organoid PTN (PTEN-/-; TP53-/-; NF1-/-). Put plainly: bioluminescence (viable cell) signal fold change after vs before treatment, normalised to DMSO (ratio); higher = more tumour cell growth / less inhibition. Conditions: 10 µM; treatment time 6 days. On the procedure: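 Luc2-labelled iPSC-derived glioblastoma-like organoids (LEGOs, genotypes PT = PTEN-/-;TP53-/-, PTCC = plus CDKN2A/B-/-, PTN = plus NF1-/-) were treated with 10 uM drug for 6 days (applied every other day) at 37 C. Bioluminescence imaging was done before treatment and 2 days after the last dose. BLI signals were normalised to the DMSO control on the same day and then to the pre-treatment signal (N=3).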
As to `CC(C)Oc1ccc(-c2nc(-c3cccc4c3CC[C@@H]4NCCO)no2)cc1C#N` [Ozanimod], the bioluminescence was 0.741. With `C[C@]12C=CC(=O)C=C1CC[C@@H]1[C@@H]2[C@@H](O)C[C@@]2(C)[C@H]1CC[C@]2(O)C(=O)CO` [Prednisolone], the bioluminescence turned out to be 1.71. For the compound `CO[C@H]1C(=O)[C@]2(C)[C@@H](OC)C[C@H]3OC[C@@]3(OC(C)=O)[C@H]2[C@H](OC(=O)c2ccccc2)[C@]2(O)C[C@H](OC(=O)[C@H](O)[C@@H](NC(=O)OC(C)(C)C)c3ccccc3)C(C)=C1C2(C)C` [Cabazitaxel], the bioluminescence came to 0.429. For the compound `CCCc1nc(C)c2c(=O)[nH]c(-c3cc(S(=O)(=O)N4CCN(CC)CC4)ccc3OCC)nn12` [Vardenafil], the bioluminescence was found to be 1.29.

In the case of `CCC1(c2ccccc2)C(=O)NCNC1=O` [Primidone], the bioluminescence was 0.89. Then `CN[C@H]1CC[C@@H](c2ccc(Cl)c(Cl)c2)c2ccccc21.Cl` [Sertraline hydrochloride], with 1.32; and `C#Cc1cccc(Nc2ncnc3cc(OCCOC)c(OCCOC)cc23)c1` [Erlotinib], with 1.82.

Take `Cl.O=c1n(CCCN2CCN(c3cccc(Cl)c3)CC2)nc2ccccn12` [Trazodone hydrochloride]: the bioluminescence was found to be 0.985. Then `COC(=O)C1=C(C)NC(C)=C(C(=O)OCCN(C)Cc2ccccc2)C1c1cccc([N+](=O)[O-])c1.Cl` (stereo not given) [Nicardipine hydrochloride], with 1.14; and `CO[C@@H]1[C@H](N(C)C(=O)c2ccccc2)C[C@H]2O[C@]1(C)n1c3ccccc3c3c4c(c5c6ccccc6n2c5c31)C(=O)NC4` [Midostaurin], with 0.647.
